Test results taken from PubChem BioAssay AID1490 (National Center for Advancing Translational Sciences (NCATS), 2009).
Hit rate of the full screen: of about 310,000 compounds, about 11,000 (3.5%) were called active. Another 4% or so got no clear call; they are omitted. The sample holds actives, similar compounds and a random draw of the others, so the mix is not that of the screen. A number with no mark means an inactive call. Calls follow the shape of the dose curve; as a rule, active = well fitted inhibition curve with a large enough effect; inconclusive = small, poorly fitted or top-dose-only effect, or another doubt; inactive = no such curve, though single readings can be large or run the other way. Non-standard residues stand in square brackets, D forms with d. Residues, ends and D or L forms follow the SMILES beside them. ξ: configuration not given here. *: point of attachment. Cbz = O=C(OCc1ccccc1)*; ξL = CC(C)CC(N)C(=O)O; ξP = O=C(O)C1CCCN1

These molecules were tested against 4'-phosphopantetheinyl transferase ffp (Bacillus subtilis) (UniProt Q9F4F7) (assay: qHTS Assay for Inhibitors of Bacillus subtilis Sfp phosphopantetheinyl transferase (PPTase)). Settings: Biochemical Sfp PPTase activity.
Text: Assay Submitter: Michael Burkart, University of California, San Diego
Screening Center PI: Austin, C.P.
Screening Center: NIH Chemical Genomics Center [NCGC]
The covalent attachment of a phosphopantetheinyl (4'-PP) arm to a variety of synthases and other proteins is a key posttranslational protein modification. The 4'-PP is installed on the proteins post-translationally from coenzyme A (CoA) on a conserved serine residue by action of phosphopantetheinyl transferase (PPTase) enzymes. Phosphopantetheinylation is essential for synthase activity, and removal of the PPTase gene precludes natural product synthesis in microorganisms, or in the case of fatty acid biosynthesis, renders the organism unviable. PPTase enzymes belong to a distinct structural superfamily. Within bacteria, these enzymes are grouped into two classes based upon primary structure, the AcpS-Type and Sfp-Type PPTases.
Sfp-type PPTases, corresponding to an activator of surfactin production in Bacillus subtilis, are responsible for modifying type I polyketide and nonribosomal peptide synthases of prokaryotes. Sfp-type PPTases are responsible for the activation of a variety of pathogen-associated virulence factors. Among these compounds are toxins such as mycolactone from Mycobacterium ulcerans, siderophores such as vibriobactin from Vibrio cholerae or mycobactin from Mycobacterium tuberculosis, as well as the mycolic acids which form the waxy cell wall of Mycobacteria. The biosyntheses of these natural products are considered attractive targets for drug design.
In search of small molecule Sfp-PPTase inhibitors, a fluorescence quenching assay was developed for detection of Bacillus subtilis Sfp-PPTase enzymatic activity in a miniaturized high-throughput format. The consensus ybbr acceptor peptide […] was N-terminally labeled with Black Hole Quencher-2 (BHQ-2) and used in combination with rhodamine-labeled coenzyme A as a co-substrate.
Inhibition of Sfp-PPTase was detected by recording the fluorescence intensity change over a 30-minute reaction period at a 525 nm excitation and 598 nm emission. Reagents were supplied by Michael Burkart and Timothy Foley, University of California at San Diego.
This BioAssay deposition is for validation of the developed Sfp-PPtase assay.
Assay Buffer: 50 mM Hepes-Na pH 7.6, 10 mM MgCl2, 0.01% Nonidet P-40, and 0.01% BSA.
3 uL of Sfp-PPTase enzyme (final concentration 15 nM) and 1 uL of substrate mixture (final concentration for rhodamine-CoA and BHQ-2-YbbR 5 uM and 12.5 uM, respectively) dispensed in columns 1, 2, 5 - 48. Columns 1 and 2 used to generate neutral control (uninhibited reaction)
Three uL of reagents, consisting of buffer (in columns 3 and 4 as negative control) and Sfp-PPTase (in columns 1, 2, 5 - 48) were dispensed into 1,536-well Greiner black solid bottom plate. Compounds (23 nL) were transferred via Kalypsys pintool equipped with 1,536-pin array. The plate was incubated for 15 min at room temperature, followed by the addition of 1 uL substrate to start the reaction. The plate was then centrifuged at 1000 rpm for 15 seconds, and the fluorescence intensity recorded on a ViewLux High-throughput CCD imager (Perkin-Elmer) using standard BODIPY optics (525 nm excitation and 598 nm emission). The plate was then incubated for 30 minutes, and a second read on the ViewLux was performed. The fluorescence intensity difference over the 30-minute period was used to calculate the respective reaction rate for each well.
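Also: the enzyme is Sfp with the accession as filed and its product quenches rhodamine fluorescence.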
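For largest response in the series, negative = inhibition in this document: 0% = enzyme reaction without inhibitor and -100% = no enzyme wells.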
Potency is read from the fitted curve at half-maximal effect.

Going from `CC(C)CC(NC(=O)C1CCCN1C(=O)[C@@H](C)NC(=O)OCc1ccccc1)C(=O)NCC(N)=O` (stereo not given in full) (Cbz-[dA][ξP][ξL]G-NH2) to `COc1ccccc1NC(=O)[C@H](COCc1ccccc1)NC(=O)OC(C)(C)C`, the largest response in the series, negative = inhibition rises from 4.6% to 14.9%.

Going from `COc1ccc2oc(=N)c(C(=O)Nc3ccc(Br)cc3)cc2c1` to `COc1ccc(NC(=O)c2cccc(Cl)c2)c[n+]1[O-]`, the largest response in the series, negative = inhibition falls from 17.1% to -0.333%.

Compared with `Cc1ccccc1NC(=S)NC(=O)Cc1ccc(Cl)cc1`, `O=C(CN1C(=O)c2ccccc2C1=O)NCc1ccc(C(=O)O)cc1` is higher in largest response in the series, negative = inhibition: 1.33% for the first, 9.6% for the second.

Compared with `COC(=O)c1ccc(CNC(=O)c2ccc3oc(C(C)C)nc3c2)cc1`, `COCCNC(=O)c1ccc(Cn2c(SCC(=O)NCC3CCCO3)nc3ccc(Br)cc3c2=O)cc1` (stereo not given) is lower in largest response in the series, negative = inhibition: 14.1% for the first, -12.8% for the second.

Compared with `CCc1ccccc1NC(=O)CSc1nnc([C@@H](NC(=O)OC(C)(C)C)C(C)CC)o1` (stereo not given in full), `CCc1ccccc1NC(=O)CSc1nnc([C@@H](NC(=O)OC(C)(C)C)C(C)C)o1` is lower in largest response in the series, negative = inhibition: 6.3% for the first, 0.218% for the second.

First: C[C@H](NC(=O)OC(C)(C)C)c1nnc(SCC(=O)Nc2ccc(Br)cc2)o1
Second: CC(C)(C)NC(=O)C(c1ccc(Cl)cc1)N(CCO)C(=O)c1snc(C(N)=O)c1N (stereo not given)
The largest response in the series, negative = inhibition of the first is higher: 20% for the first, 3.24% for the second.

First: CCOC(=O)CC1(NC(=O)c2cc(COc3cncc(Cl)c3)on2)CCCCC1
Second: COc1ccc(OCc2cc(C(=O)N3CCCC3)no2)c2ccccc12
The largest response in the series, negative = inhibition of the first is higher: -1.1% for the first, -21.1% for the second.

Compared with `O=C(Nc1cccnc1Cl)c1cc(-c2cccc(Cl)c2)on1`, `Cc1ccc(NC(=O)C2CCCN2S(=O)(=O)c2cccc3cccnc23)c(C)c1` (stereo not given) is higher in largest response in the series, negative = inhibition: -6.07% for the first, 10.9% for the second.

Going from `O=C(Nc1cccc(F)c1)[C@@H]1CCCN1` to `COc1cccc(N(C(=O)c2snc(C(N)=O)c2N)C(C(=O)NCC2CCCO2)c2c[nH]c3ccccc23)c1` (stereo not given), the largest response in the series, negative = inhibition falls from 1.19% to -7.12%.

First: CCCCC(C(=O)NC(C)(C)C)N(Cc1ccccc1)C(=O)c1snc(C(N)=O)c1N (stereo not given)
Second: NC(=O)c1nsc(C(=O)N(CCCN2CCOCC2)C(C(=O)NC2CCCCC2)c2ccc(Cl)cc2)c1N (stereo not given)
The largest response in the series, negative = inhibition of the first is lower: 3.56% for the first, 15% for the second.

Compared with `CCc1ccc2[nH]c(=O)c(Cc3ccccc3)c(O)c2c1`, `O=C(NCCc1ccccc1)c1ccc2c(c1)N(Cc1ccccc1)CCS2` is higher in largest response in the series, negative = inhibition: 0.106% for the first, 5.03% for the second.

First: CC(NC(=O)c1ccco1)c1ccc2c(c1)OCO2 (stereo not given)
Second: CC(C)N(C(=O)c1ccc(-c2ccccc2F)cc1)C(C)C
The largest response in the series, negative = inhibition of the first is higher: 11.2% for the first, -2.72% for the second.

Compared with `CC(Sc1nnnn1C1CCCCC1)C(=O)O` (stereo not given), `O=C(CCCn1c(SCC(=O)c2ccccc2)nc2ccccc2c1=O)NCC1CCCO1` (stereo not given) is lower in largest response in the series, negative = inhibition: 0.844% for the first, -21.1% for the second.

Compared with `CCCCC(=O)Nc1nnc(S(=O)(=O)N(C)Cc2ccco2)s1`, `CCOc1ccc(S(=O)(=O)NCCCn2ccnc2)cc1NC(C)=O` is higher in largest response in the series, negative = inhibition: -1.11% for the first, 13.6% for the second.

Going from `Cc1nn(-c2ccccc2)c2c1c(C)c(CCC(=O)NCC1CCCO1)c(=O)n2C` (stereo not given) to `CCN1CCc2c(C#N)c(NCc3ccccc3)nc(NCCO)c2C1`, the largest response in the series, negative = inhibition falls from 20.2% to -12.9%.

First: CCc1nc(NCCO)c(C#N)c2c1CCCC2
Second: COc1ccc(Cn2c(=S)[nH]c3cc(C(=O)N4CCCCC4)ccc3c2=O)cc1
The largest response in the series, negative = inhibition of the first is higher: -0.704% for the first, -3.09% for the second.

Compared with `C/C=C/C=N/NC(=O)c1ccncc1`, `O=C(OCCN=C1NS(=O)(=O)c2ccccc21)c1cccc([N+](=O)[O-])c1` is higher in largest response in the series, negative = inhibition: -22.5% for the first, 0.751% for the second.

Compared with `COC(=O)[C@@]1(Cc2ccc(OC)cc2)[C@H]2c3cc(C(=O)N4CCCC4)n(Cc4ccc(OC(F)(F)F)cc4)c3C[C@H]2CN1C(=O)c1ccccc1`, `COC(=O)[C@@]1(Cc2ccc(F)cc2)[C@H]2c3cc(C(=O)N4CCCC4)n(Cc4ccc(OC(F)(F)F)cc4)c3C[C@H]2CN1C(=O)c1ccccc1` is higher in largest response in the series, negative = inhibition: 6.34% for the first, 24.5% for the second.

`COC(=O)CN1C(=O)[C@H]2[C@@H](C3CC3)N3C(=O)CN(Cc4ccc(-c5ccccc5)cc4)C(=O)[C@@]3(Cc3ccccc3)[C@H]2C1=O` was tested, and the largest response in the series, negative = inhibition was 13%.

`C[C@@H](NC(=O)OC(C)(C)C)c1nnc(S(=O)(=O)Cc2ccccc2)o1` was tested, and the Potency was 22.4 µM (active).
For `CC(C)Sc1nnc([C@H](Cc2ccccc2)NC(=O)OC(C)(C)C)o1`, the Potency was 50.1 µM (active).
`CC(Sc1sc(=S)sc1SC(C)C(=O)O)C(=O)O` (stereo not given) was tested, and the Potency was 79.4 µM (active).
`CCCCn1c(SCC(=O)NCC2CCCO2)nc2ccc(N3CCOCC3)cc2c1=O` (stereo not given) was tested, and the Potency was 39.8 µM (active).
With `CC(C)CCNc1nc(N2CCCC2)c2c(c1C#N)CCN(C)C2` the Potency was 70.8 µM (active).
With `CC(=O)N(C1=C(Cl)C(=O)c2ccccc2C1=O)c1ccc(C(=O)O)cc1` the Potency was 1 µM (active).
With `COC(=O)[C@@]1(Cc2ccccc2)[C@H]2c3cc(C(=O)N4CCCC4)n(Cc4ccc(C)o4)c3C[C@H]2CN1C(=O)c1ccccc1` the Potency was 56.2 µM (active).
`Oc1cc(O)c2c(c1)OC(c1ccc(O)c(O)c1)C(O)C2` (stereo not given) was tested, and the Potency was 44.7 µM (active).
